This test is described as follows: HT29 colon tumor cell growth inhibition, primary screen, imaging, high content imaging, 24 h, CellTiter-Glo (AID 770).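 As to condensed nuclei: share of cells whose nuclear area falls below control median minus 1.5 SD.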 To be noted: HT29 cell number by imaging, at 10 µM, stronger effect = higher value; for condensed nuclei: measured here: percent cells with condensed nuclei.
Setting [1] is: measured here: ATP CellTiter-Glo viability.

Molecules are shown by their SMILES. The campaign covered roughly 3,300 compounds. Fewer than 10 were called active.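 The calls were made as follows: active = growth inhibition above 90% in viable cell count at a single dose; inactive = growth inhibition below 90%.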 These entries were drawn from the full list.

On to `O=C1CC(C(=O)O)c2ccccc2N1` (centres undefined), for which the growth inhibition was 10.3% (inactive) and the condensed nuclei stood at 2.67%. The growth inhibition under setting [1] was 0.11%.

On to `CCOC(=O)CSc1nc(N)c(C#N)c(-c2ccc(OC)cc2)c1C#N`, for which the growth inhibition was -7.67% (inactive) and the condensed nuclei came to 3.97%. Moreover, the growth inhibition under setting [1] came to -12.5%.

Turning to `N#CC1=C2SCC(O)(c3ccccc3)N2C(=O)CC1c1ccccc1` (centres undefined), the growth inhibition is 90.7% (active) and the condensed nuclei stood at 46%. The growth inhibition under setting [1] was determined as 28.5%.

Turning to `Cc1ccc(CNc2oc(COc3ccccc3Cl)nc2C#N)cc1`, the growth inhibition was -7.99% (inactive) and the condensed nuclei amounted to 4.34%. Also, the growth inhibition under setting [1] was -1.41%.

With `COC(=O)COn1c(SCC(=O)OC)nc2ccccc2c1=O`, the growth inhibition was 39.9% (inactive) and the condensed nuclei was 2.06%. Under setting [1], the growth inhibition was -6.12%.

With `N#CC1=C(SCC(=O)c2ccccc2)NC2=C(C(=O)CCC2)C1c1ccco1` (centres undefined), the growth inhibition was 77% (inactive) and the condensed nuclei came to 20.4%. In addition, the growth inhibition under setting [1] is 12.5%.

Consider `Cc1ccc(NC(=O)Cn2nc(C)c3ccccc3c2=O)cc1`, for which the growth inhibition was -20% (inactive) and the condensed nuclei is 3.28%. Besides, the growth inhibition under setting [1] was -4.94%.

Regarding `C=CCOc1ccc(C2/C(=C(\O)c3ccc(F)cc3)C(=O)C(=O)N2CCCN(C)C)cc1` (centres undefined), the growth inhibition is 12.6% (inactive) and the condensed nuclei amounted to 0.82%. Besides, the growth inhibition under setting [1] is -2.77%.

Regarding `Cc1ccc(N2C(=O)CC3(CC4C=CC3C4)C2=O)cc1` (centres undefined), the growth inhibition is -2.66% (inactive) and the condensed nuclei is 2.87%. For the same compound, the growth inhibition under setting [1] is 9.8%.

For `C=CCN=C(C)C1=C(O)CCC1=O`, the growth inhibition is -21.7% (inactive) and the condensed nuclei amounted to 1.55%. In addition, under setting [1], the growth inhibition turned out to be -5.99%.

For the compound `Cc1nc2c(c(=O)n1CC1CCCO1)c1nc3ccccc3nc1n2CC(C)C` (centres undefined), the growth inhibition is 47.8% (inactive) and the condensed nuclei is 7.73%. In addition, the growth inhibition under setting [1] is 4.29%.

Regarding `COCc1[nH]nc2c1C(c1ccccc1OC)C(C#N)=C(N)O2` (centres undefined), the growth inhibition was 34.7% (inactive) and the condensed nuclei was determined as 3.93%. Further, under setting [1], the growth inhibition was -0.21%.

For `CC1(C)NC(=O)N(CC(O)COc2cc3ccccc3cc2C(=O)N2CCCCC2)C1=O` (centres undefined), the growth inhibition was 23.3% (inactive) and the condensed nuclei was found to be 4.21%. For the same compound, the growth inhibition under setting [1] was -6.38%.

For the compound `COc1ccc(OC)c(C2NC(=O)c3sc(=S)n(-c4ccccc4)c3N2)c1` (centres undefined), the growth inhibition is 36.6% (inactive) and the condensed nuclei amounted to 4.81%. In addition, under setting [1], the growth inhibition was 16.9%.

As to `Cc1ccc(N2CN=c3s/c(=C\c4cccnc4)c(=O)n3C2)cc1`, the growth inhibition is 8.42% (inactive) and the condensed nuclei turned out to be 1.92%. In addition, the growth inhibition under setting [1] was 6.47%.

For `Cc1cccn2c(=O)c3cc(C(N)=S)c(=N)n(CCCOC(C)C)c3nc12`, the growth inhibition was -47.5% (inactive) and the condensed nuclei came out at 3.48%. Further, the growth inhibition under setting [1] is -18.1%.

`CCOC(=O)N1CCN(c2ncnc3c2cnn3-c2ccc(OC)cc2)CC1`: the growth inhibition was 17% (inactive) and the condensed nuclei came out at 3.96%. The growth inhibition under setting [1] is 5.78%.

Consider `CCC(NC(=O)Nn1cnnc1)(C(F)(F)F)C(F)(F)F`, for which the growth inhibition is 3.51% (inactive) and the condensed nuclei stood at 2.8%. Also, the growth inhibition under setting [1] was -0.07%.

On to `CN1CCN(/C=N/c2sc3c(c2C#N)CCCCC3)CC1`, for which the growth inhibition was 45.9% (inactive) and the condensed nuclei is 4.6%. In addition, the growth inhibition under setting [1] was 15.9%.

As to `Cn1ncc2nc[nH]c(=O)c21`, the growth inhibition is 27.4% (inactive) and the condensed nuclei came out at 2.08%. In addition, the growth inhibition under setting [1] is 0.04%.

For `c1ccc(N2CCN(c3nc(-c4ccccn4)nc4ccccc34)CC2)cc1`, the growth inhibition is 4.92% (inactive) and the condensed nuclei was 11.6%. The growth inhibition under setting [1] came out at -10.8%.

In the case of `COc1cc(C)nc(N(C)S(=O)(=O)c2ccccc2Cl)n1`, the growth inhibition is 7.98% (inactive) and the condensed nuclei was found to be 3.59%. For the same compound, the growth inhibition under setting [1] is -1.53%.

As to `O=C(c1ccco1)N1CCN(CCOCCOc2cccc3ccccc23)CC1`, the growth inhibition is -0.64% (inactive) and the condensed nuclei worked out at 4.04%. For the same compound, under setting [1], the growth inhibition was -9.08%.

In the case of `CC1(C)Cc2c(c(N3CCOCC3)nc3sc(C#N)c(N)c23)CS1`, the growth inhibition was 16.1% (inactive) and the condensed nuclei was 14%. For the same compound, the growth inhibition under setting [1] was 12.8%.

Take `Cc1cc(Cn2ccnc2)c(C)cc1Cn1ccnc1`: the growth inhibition was 13.6% (inactive) and the condensed nuclei is 3.14%. Also, under setting [1], the growth inhibition was 11.6%.

Take `CN(C)/C=C1\N=C(c2cccs2)OC1=O`: the growth inhibition was 21% (inactive) and the condensed nuclei is 2.88%. For the same compound, the growth inhibition under setting [1] is 8.97%.

For the compound `CCCCN(C(=O)CCC(=O)O)C1CC(=O)N(c2ccc(OCCC)cc2)C1=O` (centres undefined), the growth inhibition was 20.1% (inactive) and the condensed nuclei was 1.69%. Besides, under setting [1], the growth inhibition is 7.14%.

For `CCOC(=O)COc1ccc(Oc2nc(C)cc(OC)n2)nn1`, the growth inhibition was -1.19% (inactive) and the condensed nuclei came out at 5.21%. Under setting [1], the growth inhibition was 1.86%.

For `CSC1=C(C#N)C(c2ccc(C)s2)CC(=O)N1` (centres undefined), the growth inhibition is 22.7% (inactive) and the condensed nuclei stood at 3.3%. Also, the growth inhibition under setting [1] is 4.49%.

With `Cc1cc(OCC(=O)Nc2ccc3oc(-c4ccncc4)nc3c2)ccc1Cl`, the growth inhibition is -2.56% (inactive) and the condensed nuclei worked out at 2.42%. The growth inhibition under setting [1] was -0.21%.

For the compound `COc1ccc(C2Nc3ccccc3C(=O)N2Cc2ccco2)cc1CN1C(=O)c2ccccc2C1=O` (centres undefined), the growth inhibition was -35.2% (inactive) and the condensed nuclei was 3.89%. Moreover, the growth inhibition under setting [1] is -9.9%.

For the compound `Cn1c(=O)c2c3c(sc2n2c(SCC(N)=O)nnc12)CC(C(C)(C)C)CC3` (centres undefined), the growth inhibition is -4.56% (inactive) and the condensed nuclei came out at 3.87%. For the same compound, the growth inhibition under setting [1] was determined as -15.8%.

In the case of `CCCC(=O)N(Cc1cc2ccccc2[nH]c1=O)c1ccccc1OC`, the growth inhibition is 0.99% (inactive) and the condensed nuclei was determined as 3.75%. Moreover, the growth inhibition under setting [1] stood at 5.4%.

As to `CCOc1nc(SCCOc2ccc(C)cc2)nc(N(C)C)n1`, the growth inhibition is -2.97% (inactive) and the condensed nuclei stood at 2.83%. For the same compound, the growth inhibition under setting [1] was -13.9%.

On to `O=C1C(=O)N(CCCn2ccnc2)C(c2ccccn2)/C1=C(/O)c1ccccc1` (centres undefined), for which the growth inhibition was 20.5% (inactive) and the condensed nuclei was 3.21%. Besides, under setting [1], the growth inhibition is -11.5%.

For `CCOC(=O)NC(Nc1cc(C)on1)(C(F)(F)F)C(F)(F)F`, the growth inhibition was -33.3% (inactive) and the condensed nuclei stood at 4.42%. For the same compound, the growth inhibition under setting [1] was -14.8%.

As to `CN1CCN(CCCN2c3ccccc3Sc3ccc(C(F)(F)F)cc32)CC1`, the growth inhibition was 95.6% (active) and the condensed nuclei was 15.7%. Moreover, the growth inhibition under setting [1] was 87.9%.

`CCN(CC)c1ccc2cc(C(=O)Nc3ccccn3)c(=O)oc2c1`: the growth inhibition was 6.44% (inactive) and the condensed nuclei stood at 2.75%. The growth inhibition under setting [1] was -4.18%.

The values are drawn from PubChem BioAssay AID770 (SRMLSC, 2007).
